Test results taken from PubChem BioAssay (EPA / NIEHS).
Records with an inconclusive call do not appear. The source made the active and inactive calls. Rule for the calls: active = hit-call score of the fitted dose curve at least 0.9, where 1 is the maximum; inconclusive = response in the unintended direction; inactive = score below 0.9.

How the values were obtained:
[1] = molecular target: D(1A) dopamine receptor (Homo sapiens) (UniProt P21728); assay: NVS_GPCR_hDRD1: NovaScreen (NVS) G Protein-Coupled Receptor Assay for human Dopamine Receptor D1 (DRD1) (AID 2283269)
Chain of D(1A) dopamine receptor (Homo sapiens) (P21728 whole entry, looked up): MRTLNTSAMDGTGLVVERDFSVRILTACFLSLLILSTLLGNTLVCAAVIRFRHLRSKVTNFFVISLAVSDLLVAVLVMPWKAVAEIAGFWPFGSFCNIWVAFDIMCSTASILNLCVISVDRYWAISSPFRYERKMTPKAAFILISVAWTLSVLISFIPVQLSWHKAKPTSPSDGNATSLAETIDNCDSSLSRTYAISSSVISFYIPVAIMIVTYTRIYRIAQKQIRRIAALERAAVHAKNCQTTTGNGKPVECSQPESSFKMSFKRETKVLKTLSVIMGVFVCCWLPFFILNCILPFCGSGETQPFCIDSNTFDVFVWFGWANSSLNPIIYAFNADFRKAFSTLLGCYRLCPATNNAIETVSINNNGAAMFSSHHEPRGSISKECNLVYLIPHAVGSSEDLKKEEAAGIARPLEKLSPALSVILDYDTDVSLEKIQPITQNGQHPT
Procedure, shortened: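 Cell-free competition with radioligand, filter-trapped and scintillation-counted 1 h post-dose, using HEK293-derived human D1 preparation. Duplicate single-point testing at 25 uM first, then concentration series for actives; DMSO served as baseline, loss-of-signal scored.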

[2] = molecular target: Muscarinic acetylcholine receptor M2 (Homo sapiens) (UniProt P08172); assay: NVS_GPCR_hM2: NovaScreen (NVS) G Protein-Coupled Receptor Assay for human Muscarinic, M2 Receptor (AID 2283273)
Chain of Muscarinic acetylcholine receptor M2 (Homo sapiens) (P08172 whole entry, looked up): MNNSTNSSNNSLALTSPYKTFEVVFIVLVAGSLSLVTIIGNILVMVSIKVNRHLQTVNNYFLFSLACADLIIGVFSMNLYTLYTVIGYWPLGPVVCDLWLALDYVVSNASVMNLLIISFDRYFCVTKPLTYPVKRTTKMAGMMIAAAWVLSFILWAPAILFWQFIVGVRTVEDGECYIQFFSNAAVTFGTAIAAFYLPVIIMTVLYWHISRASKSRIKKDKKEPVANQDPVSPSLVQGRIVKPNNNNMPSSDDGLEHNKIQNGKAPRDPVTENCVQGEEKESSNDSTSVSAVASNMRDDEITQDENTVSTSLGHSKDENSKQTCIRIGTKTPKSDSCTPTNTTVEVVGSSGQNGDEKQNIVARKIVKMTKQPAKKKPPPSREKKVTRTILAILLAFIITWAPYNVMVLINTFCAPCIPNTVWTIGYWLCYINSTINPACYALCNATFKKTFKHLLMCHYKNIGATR
Procedure, shortened: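 Radioligand displacement on human M2 receptor membranes from CHO cells, 1 h incubation, filtration with scintillation counting. Primary screen in duplicate at 25 uM; actives retested in concentration series; loss of signal fitted versus DMSO.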

[3] = molecular target: human Thromboxane A2 Receptor (TXA2), TBXA2R (gene 6915) (UniProt P21731); assay: NVS_GPCR_hTXA2: NovaScreen (NVS) G Protein-Coupled Receptor Assay for human Thromboxane A2 Receptor (TXA2) (AID 2283282);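 note: actives reduce bound radioligand signal relative to DMSO baseline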
Chain of human Thromboxane A2 Receptor (TXA2), TBXA2R (gene 6915) (P21731 whole entry, looked up): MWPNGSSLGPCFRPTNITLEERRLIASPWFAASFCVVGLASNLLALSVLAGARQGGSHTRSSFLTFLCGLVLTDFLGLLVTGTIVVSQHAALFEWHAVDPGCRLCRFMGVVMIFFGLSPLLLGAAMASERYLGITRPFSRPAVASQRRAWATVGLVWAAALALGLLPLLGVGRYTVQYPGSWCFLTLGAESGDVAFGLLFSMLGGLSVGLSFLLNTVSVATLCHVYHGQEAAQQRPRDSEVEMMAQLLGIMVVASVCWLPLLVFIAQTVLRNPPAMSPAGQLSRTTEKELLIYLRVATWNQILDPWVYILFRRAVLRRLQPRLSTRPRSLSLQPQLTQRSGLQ
Procedure, shortened: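 Human platelet membranes tested for radioligand displacement by filtration and scintillation counting 1 h post-dose. Screened in duplicate at 25 uM; activity fitted as signal loss relative to DMSO.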

[4] = molecular target: Sodium channel protein type 1 subunit alpha (Rattus norvegicus) (UniProt P04774); assay: NVS_IC_rNaCh_site2: NovaScreen (NVS) Ion Channel Assay for rat Sodium Channel, Site 2 (NaCh) (AID 2283322);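 note: hit means loss of radioligand binding signal relative to DMSO so AC50 marks displacement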
Procedure, shortened: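 Membranes: rat forebrain. Format: competitive radioligand displacement, filter separation, scintillation readout, 1 h exposure. Primary screen in duplicate at 25 uM; actives retested in concentration series.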

[5] = molecular target: human Adenosine A2a Receptor (AdoRA2a), ADORA2A (gene 135) (UniProt P29274); assay: NVS_GPCR_hAdoRA2a: NovaScreen (NVS) G Protein-Coupled Receptor Assay for human Adenosine A2a Receptor (AdoRA2a) (AID 2283256)
Chain of human Adenosine A2a Receptor (AdoRA2a), ADORA2A (gene 135) (P29274 whole entry, looked up): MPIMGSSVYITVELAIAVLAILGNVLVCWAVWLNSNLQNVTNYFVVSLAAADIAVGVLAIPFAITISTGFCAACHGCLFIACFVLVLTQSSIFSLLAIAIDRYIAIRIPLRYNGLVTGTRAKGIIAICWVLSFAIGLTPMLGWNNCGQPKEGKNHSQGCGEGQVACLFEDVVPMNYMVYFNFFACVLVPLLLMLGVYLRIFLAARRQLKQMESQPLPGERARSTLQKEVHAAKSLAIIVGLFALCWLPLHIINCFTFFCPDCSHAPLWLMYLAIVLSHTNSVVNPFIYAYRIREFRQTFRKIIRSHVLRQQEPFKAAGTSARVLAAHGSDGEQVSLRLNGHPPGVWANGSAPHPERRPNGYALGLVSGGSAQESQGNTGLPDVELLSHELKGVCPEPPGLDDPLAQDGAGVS
Procedure, shortened: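 Radioligand displacement on HEK293-derived membrane protein, cell-free; filter-based scintillation counting 1.5 hours after dosing, loss of signal vs DMSO. Single-point duplicate screen at 25 uM, actives retested in concentration series.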

[6] = molecular target: human Opioid Receptor Mu (Opiate Mu), OPRM1 (gene 4988) (UniProt P35372); assay: NVS_GPCR_hOpiate_mu: NovaScreen (NVS) G Protein-Coupled Receptor Assay for human Opioid Receptor Mu (Opiate Mu) (AID 2283290);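 note: hits lower bound tracer signal versus DMSO meaning displacement of the ligand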
Chain of human Opioid Receptor Mu (Opiate Mu), OPRM1 (gene 4988) (P35372 whole entry, looked up): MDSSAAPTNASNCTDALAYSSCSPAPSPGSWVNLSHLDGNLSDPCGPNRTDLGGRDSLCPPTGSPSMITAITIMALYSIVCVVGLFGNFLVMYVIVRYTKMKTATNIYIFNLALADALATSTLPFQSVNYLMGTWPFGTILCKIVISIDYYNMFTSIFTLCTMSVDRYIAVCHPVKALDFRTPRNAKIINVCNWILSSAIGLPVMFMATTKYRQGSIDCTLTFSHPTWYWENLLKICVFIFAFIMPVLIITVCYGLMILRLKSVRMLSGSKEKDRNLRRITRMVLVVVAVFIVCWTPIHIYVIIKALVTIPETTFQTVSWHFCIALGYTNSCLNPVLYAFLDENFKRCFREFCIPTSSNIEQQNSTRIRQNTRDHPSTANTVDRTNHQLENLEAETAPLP
Procedure, shortened: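 Primary screen in duplicate at 25 uM, with actives followed in concentration series. CHO-derived receptor membranes, cell-free; bound radioligand read by scintillation counting after filtration at 2.5 h, decrease scored against DMSO.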

[7] = molecular target: human Neurokinin, NK2 Receptor, TACR2 (gene 6865) (UniProt P21452); assay: NVS_GPCR_hNK2: NovaScreen (NVS) G Protein-Coupled Receptor Assay for human Neurokinin, NK2 Receptor (AID 2283278);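 note: actives reduce bound radioligand signal relative to DMSO baseline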
Chain of human Neurokinin, NK2 Receptor, TACR2 (gene 6865) (P21452 whole entry, looked up): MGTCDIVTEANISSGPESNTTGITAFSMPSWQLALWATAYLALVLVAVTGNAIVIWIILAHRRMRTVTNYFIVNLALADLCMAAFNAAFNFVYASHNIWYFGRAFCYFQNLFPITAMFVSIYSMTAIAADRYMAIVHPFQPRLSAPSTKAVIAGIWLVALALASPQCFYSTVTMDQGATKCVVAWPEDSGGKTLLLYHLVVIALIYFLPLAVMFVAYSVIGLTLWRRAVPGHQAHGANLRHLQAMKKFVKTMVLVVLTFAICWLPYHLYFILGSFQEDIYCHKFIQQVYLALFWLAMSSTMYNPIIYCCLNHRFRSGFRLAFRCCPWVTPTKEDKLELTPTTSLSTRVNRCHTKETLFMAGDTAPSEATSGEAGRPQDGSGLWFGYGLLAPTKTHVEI
Procedure, shortened: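 Cell-free radioligand binding using receptor protein extracted from CHO cells; readings taken 4 hours after chemical dosing by filter-based scintillation counting. Primary screen ran single concentration (25 uM) in duplicate; actives followed up in concentration series, loss-of-signal versus DMSO baseline.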

[8] = molecular target: human Adenosine A1 Receptor (AdoRA1), ADORA1 (gene 134) (UniProt P30542); assay: NVS_GPCR_hAdoRA1: NovaScreen (NVS) G Protein-Coupled Receptor Assay for human Adenosine A1 Receptor (AdoRA1) (AID 2283254)
Chain of human Adenosine A1 Receptor (AdoRA1), ADORA1 (gene 134) (P30542 whole entry, looked up): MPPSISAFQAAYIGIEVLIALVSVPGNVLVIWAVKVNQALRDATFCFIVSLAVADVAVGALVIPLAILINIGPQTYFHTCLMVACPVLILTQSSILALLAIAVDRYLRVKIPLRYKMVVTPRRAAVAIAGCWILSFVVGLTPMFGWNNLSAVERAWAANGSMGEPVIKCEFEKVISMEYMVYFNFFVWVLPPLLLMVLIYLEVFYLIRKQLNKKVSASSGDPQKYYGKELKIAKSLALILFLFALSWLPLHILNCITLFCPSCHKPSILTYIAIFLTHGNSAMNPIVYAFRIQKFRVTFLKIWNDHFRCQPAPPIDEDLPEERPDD
Procedure, shortened: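 Radioligand competition binding on human cortical membranes, 1 h after compound addition; bound radioactivity read by filtration and scintillation counting. Loss of signal versus DMSO baseline scored as displacement; primary screen duplicate at 25 uM, actives retested in concentration series.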

[9] = molecular target: rat Neonicotinoid receptor (NNR), Chrna7 (gene 25302) (UniProt Q05941); assay: NVS_LGIC_rNNR_BungSens: NovaScreen (NVS) Ligand-Gated Ion Channel Assay for rat Neonicotinoid receptor (NNR) (AID 2283315)
Chain of rat Neonicotinoid receptor (NNR), Chrna7 (gene 25302) (Q05941 whole entry, looked up): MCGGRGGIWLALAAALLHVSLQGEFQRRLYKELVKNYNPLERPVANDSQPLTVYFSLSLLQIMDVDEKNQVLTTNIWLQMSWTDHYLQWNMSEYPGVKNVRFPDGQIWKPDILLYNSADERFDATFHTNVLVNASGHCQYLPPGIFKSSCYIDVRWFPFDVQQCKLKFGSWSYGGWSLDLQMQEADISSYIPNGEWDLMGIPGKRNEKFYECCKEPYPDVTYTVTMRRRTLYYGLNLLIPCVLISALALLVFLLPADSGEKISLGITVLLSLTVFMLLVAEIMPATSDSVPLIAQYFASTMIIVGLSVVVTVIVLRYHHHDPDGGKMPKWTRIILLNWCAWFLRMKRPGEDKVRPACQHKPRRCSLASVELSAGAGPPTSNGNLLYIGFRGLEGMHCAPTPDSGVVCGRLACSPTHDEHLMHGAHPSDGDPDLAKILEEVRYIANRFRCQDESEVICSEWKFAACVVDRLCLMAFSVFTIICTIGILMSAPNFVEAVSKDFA
Procedure, shortened: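 Radioligand displacement binding on rat cortical membranes, 2.5 h incubation, filtration and scintillation counting. Loss of specific binding fitted relative to DMSO.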

CN(c1nccc(=O)[nH]1)C1CCN(c2nc3ccccc3n2Cc2ccc(F)cc2)CC1
outcome [1]: inactive
outcome [2]: inactive
AC50 [3]: 0.761 µM (active)
outcome [4]: inactive

CCCCOCC
outcome [1]: inactive

COCCc1ccc(OCC(O)CNC(C)C)cc1 (stereo not given)
outcome [5]: inactive
outcome [1]: inactive
AC50 [4]: 5.04 µM (active)

ClC(c1ccccc1)(c1ccccc1)c1ccccc1
outcome [5]: inactive
outcome [1]: inactive
outcome [6]: inactive

CC(C)Nc1nc(N)nc(Cl)n1
AC50 [5]: 15.6 µM (active)

C[C@@H]1CCN(C(=O)[C@H](CCCN=C(N)N)NS(=O)(=O)c2cccc3c2NC[C@H](C)C3)[C@@H](C(=O)O)C1
AC50 [1]: 17 µM (active)
AC50 [4]: 0.894 µM (active)

CCCCN(CCCC)C(=O)N(CCCC)CCCC
outcome [2]: inactive

CN(C)C(=O)Nc1ccc(Oc2ccc(Cl)cc2)cc1
outcome [7]: inactive
outcome [3]: inactive

Nc1ccc(Cl)c([N+](=O)[O-])c1
outcome [5]: inactive

CCC1CCCCC1
outcome [1]: inactive
outcome [4]: inactive

C=C(C)C(=O)OCC(CC)(COC(=O)C(=C)C)COC(=O)C(=C)C
AC50 [8]: 24.6 µM (active)
AC50 [2]: 24.6 µM (active)

COc1ccc(CCN2CCC(Nc3nc4ccccc4n3Cc3ccc(F)cc3)CC2)cc1
AC50 [2]: 3.04 µM (active)
AC50 [3]: 0.227 µM (active)
AC50 [4]: 0.115 µM (active)

CCC(C)=O
outcome [2]: inactive

CS(=O)(=O)c1ccc(C2=C(c3ccccc3)C(=O)OC2)cc1
outcome [4]: inactive

CC(C)(C)CC(C)(C)c1ccc(OCCOCC[N+](C)(C)Cc2ccccc2)cc1
AC50 [7]: 4.14 µM (active)
outcome [4]: inactive

[O-]n1ccccc1=S.[O-]n1ccccc1=S.[Zn+2]
AC50 [7]: 9.86 µM (active)
AC50 [6]: 0.104 µM (active)

Oc1c(Cl)cc(Cl)c(Cl)c1Cc1c(O)c(Cl)cc(Cl)c1Cl
AC50 [5]: 5.67 µM (active)
outcome [3]: inactive
AC50 [6]: 6.76 µM (active)

CCCCSCCCC
outcome [1]: inactive

COc1ccc(OC)c(N=Nc2c(O)ccc3ccccc23)c1
AC50 [7]: 25 µM (active)
outcome [4]: inactive

CN(C)C(=S)SC(=S)N(C)C
AC50 [1]: 30.8 µM (active)
AC50 [7]: 1.59 µM (active)

NC(=S)NNC(N)=S
outcome [7]: inactive
outcome [6]: inactive

COC(=O)c1ccc([N+](=O)[O-])cc1
outcome [3]: inactive

CC(=O)Nc1ccc(C(=O)CCl)cc1
AC50 [3]: 10.7 µM (active)

CCOC(=O)CN
outcome [1]: inactive

CC(C)(N=C=O)c1cccc(C(C)(C)N=C=O)c1
AC50 [1]: 43.7 µM (active)
outcome [7]: inactive
AC50 [6]: 32.8 µM (active)

CC(C)CC(C)CC(O)CC(C)C (stereo not given)
outcome [3]: inactive

C=CC(C)C#N (stereo not given)
outcome [9]: inactive

C=CCOC(=O)CCCCCC
outcome [1]: inactive

Cc1cc(CCC(=O)OCCOCCOCCOC(=O)CCc2cc(C)c(O)c(C(C)(C)C)c2)cc(C(C)(C)C)c1O
AC50 [3]: 0.23 µM (active)

CCCCCCCCCCCCCCCC(=O)OC/C=C(C)/C=C/C=C(C)/C=C/C1=C(C)CCCC1(C)C
outcome [5]: inactive
AC50 [1]: 34.7 µM (active)
outcome [6]: inactive
outcome [4]: inactive
